Screening data: PubChem BioAssay, National Center for Advancing Translational Sciences (NCATS)
HT1080 IDH1KD tx: kills HT-1080 cells with IDH1 knockdown | hit rate 2% among 360,000 | Potency, µM (doses to about 46.1 µM), for the others: at the highest dose activity, negative = toxicity, most hits filed as cytotoxic | HT-1080 IDH1 knockdown viability, ATP luminescence, 48 h | AID 686971;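 note: potency is the fitted concentration of half-maximal effect; 0% = DMSO wells and -100% = cell-free medium wells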
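CellTiter-Glo luminescence after 48 h compound exposure at 37 degrees C of IDH1-knockdown HT-1080 cells in 5% FBS RPMI. %Activity scaled between DMSO wells and cell-free media wells, with curves fitted and assigned curve classes.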
TDP1 cell noCPT: qHTS for Inhibitors of human tyrosyl-DNA phosphodiesterase 1 (TDP1): qHTS in cells in absence of CPT | Potency, µM (highest dose often 46.2 µM), for the others: top-dose activity change, negative = growth inhibition, most hits filed as inhibitors | AID 686978, 2013 | DT40 Tdp1-/- hTDP1 cells, no CPT, ATP luminescence, 48 h | hit rate 15% among 420,000; note: potency is the fitted concentration of half-maximal effect; nearly all actives have a fitted effect of over 55% in size
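Readout: luminescence from CellTiter-Glo after 30 min in the dark at RT. Cells: DT40 Tdp1-/- with stable hTDP1, 400/well. Exposure: compounds alone, ≥48 hr, 37 °C.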
HT1080-NT tox: kills 2HG-producing HT-1080-NT fibrosarcoma cells | HT-1080-NT fibrosarcoma viability, CellTiter-Glo ATP luminescence, 48 h | Potency, µM (titrated, usually from 46.1 µM), for the others: at the top dose activity, negative = less viability, usual class: cytotoxic | hit rate 1.6% among 360,000;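 note: NT is the 2HG producing partner of a matched IDH1 knockdown line; potency is the fitted concentration of half-maximal effect; 0% = DMSO-treated cells and -100% = media-only wells without cells; nearly all actives have a fitted effect of over 55% in size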
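Viability of the 2HG-overproducing fibrosarcoma line after 48 hours of compound exposure at 37 degrees C was determined by luminescence with CellTiter-Glo, and concentration-effect curves were then fitted and categorized.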
IL1B secr inh: inhibitors of inflammasome signaling (IL-1 beta secretion); AID 743279; activity change, % at 57.5 µM; hit rate 4.7% among 360,000; THP-1 LPS/ATP IL-1B secretion, AlphaLISA, 16 h; hits give low values; in the data active = activity change below about -50%; inconclusive = mostly about -30% to -49%
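THP-1 cells pretreated 1 hr with compounds (up to 57.5 uM final), then stimulated with LPS (250 ng/mL final) plus ATP (1.25 mM final); secreted IL-1B measured by AlphaLISA after 16 hr, decreased signal indicating inhibition.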
TDP1 cell CPT: growth inhibition of DT40 Tdp1-/-;hTDP1 cells with camptothecin (screen for TDP1 inhibitors) | hit rate 12% among 420,000 | Potency, µM (doses to about 46.2 µM), inactives show at the highest dose activity change, negative = growth inhibition, actives largely listed as inhibitors | chicken DT40 Tdp1-/-;hTDP1 cells + 20 nM CPT, ATP luminescence, 48 h; note: potency is the fitted concentration of half-maximal effect; nearly all actives have a fitted effect of over 55% in size
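Chicken DT40 Tdp1-/- cells complemented with human TDP1, 400 cells/well, exposed to compounds plus 20 nM camptothecin for at least 48 h at 37 C; viability read as ATP content by CellTiter-Glo luminescence.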
* hit, by the source's call; ? = inconclusive; · = no result shown; [ ] = another dose, or the depositor's remark. Sampled rows, rich in hits. Any-hit rate of the full collection: about 19%. Unless noted, calls come from the whole dose curve; as a rule, active = well fitted curve in the direction sought with a large enough effect; inconclusive = small, poorly fitted or top-dose-only effect, or another doubt; inactive = no such curve, though single readings can be large; an effect the other way counts as inactive or inconclusive. Unless noted, % is set by controls: 0 for no effect and ±100 for the full control effect.

SMILES	HT1080 IDH1KD tx	TDP1 cell noCPT	HT1080-NT tox	IL1B secr inh	TDP1 cell CPT
NC(=O)c1c(/N=C/c2cccnc2)sc2c1CCCC2	-20%	?	-24%	13	?
O=C(C[C@H]1C/C=C\CC[C@@H](Cc2ccc(F)cc2)C(=O)O[C@H](c2ccccc2)CNC1=O)N[C@H](CO)Cc1ccccc1	-10%	15µM*	-18%	-10	18µM*
CCSc1nnc(-c2ccncc2)o1	6%	-2%	16%	-21	1%
CN1CCN(C2CN(CCc3ccccc3)S(=O)(=O)C2)CC1 (centres undefined)	0%	-8%	-2%	11	-16%
O=C1[C@H](Cc2ccccc2)NCC=CC[C@H](c2ccc(Cl)cc2)N1Cc1ccccc1	-22%	?	-17%	-52*	?
CCNCc1ccc(OCc2cccs2)c(OCC)c1	-2%	-22%	-13%	16	?
COc1ccc(CCNC(=O)Cc2ccc(OCc3ccccc3)c(OC)c2[N+](=O)[O-])cc1OCc1ccccc1	0%	8.2µM*	-1%	30	23µM*
CC(C)NS(=O)(=O)c1ccc(NCCCn2ccnc2)c([N+](=O)[O-])c1	?	-8%	?	10	11%
Cc1ccc(N/N=C(/Sc2nnnn2-c2ccccc2)C(=O)c2ccccc2)cc1	-4%	?	0%	-10	29µM*
CN(CC(=O)Nc1cccc(F)c1)C(=O)c1cccc(S(=O)(=O)N2CCN(Cc3ccccc3)CC2)c1	-14%	8.2µM*	-8%	9	8.2µM*
CC1(C)N=C(c2ccc(Cl)cc2)C(=O)N1	-3%	3%	6%	7	8%
Cc1cnc(CNc2cc(-c3cccc(C#N)c3)ncn2)cn1	·	-11%	·	·	-10%
Cn1nc(-c2ccc(F)cc2)nc2c(=O)n(C)c(=O)nc1-2	·	0.63µM*	·	·	0.45µM*
O=C(CCCSc1ccccc1)Nc1ccc(Cl)c(S(=O)(=O)N2CCOCC2)c1	-18%	18µM*	1%	-3	16µM*
CCOC(=O)C1(C)CCCCN1C(=O)c1ccoc1 (centres undefined)	13%	-3%	13%	29	-12%
CCc1ccc(NC(=O)CSc2ccc(-c3sc(C)nc3C)nn2)cc1	?	?	-18%	72	?
COc1ccccc1-n1c(SCC(=O)Nc2ccccc2F)nc2[nH]ncc2c1=O	-14%	-22%	3%	-9	13µM*
CCN1CCN(c2c(C(=O)c3ccc(OC)cc3)cnc3ccccc23)CC1	0%	-18%	-2%	-18	-15%
CCc1ccc(Cn2nnc(C(=O)Nc3cccc(C)c3)c2N)cc1	1%	-7%	0%	-16	-9%
Cc1ccc2oc(C(=O)Nc3c(C(=O)Nc4cccc(Cl)c4)oc4ccccc34)cc(=O)c2c1	·	-10%	·	·	-8%
O=C(O)c1ccc2c(c1)OCCOCCOCCOCCOCCO2	3%	1%	7%	18	5%
CC1CC1c1ccc(/C=C(\C#N)C(=O)Nc2ccc(Cl)cc2)o1 (centres undefined)	?	16µM*	-7%	-14	?
CCOc1ccc(NC(=O)/C(C#N)=C\c2ccc(-c3ccc(Cl)cc3)o2)cc1	·	10µM*	·	·	?
C/C(=N\Nc1cc(C)nc(-c2ccccc2O)n1)c1ccccc1O	5%	13µM*	0%	7	-86%
CCOc1cc(/C=C2\COc3ccccc3C2=O)cc(Br)c1OCC(=O)N(C)C	13µM*	4.6µM*	18µM*	-103*	3.7µM*
SMILES	HT1080 IDH1KD tx	TDP1 cell noCPT	HT1080-NT tox	IL1B secr inh	TDP1 cell CPT
COc1ccccc1CCC(=O)Nc1ccc2c(c1)c(=O)n(C)n2Cc1cccc(C(F)(F)F)c1	-9%	?	-12%	-12	23µM*
Cc1noc(C)c1S(=O)(=O)N1CCCC(C(=O)NCCC2=CCCCC2)C1 (centres undefined)	-14%	16µM*	-8%	14	?
O=C(CNc1cccc(C(F)(F)F)c1)Nc1cccc(S(=O)(=O)N2CCCC2)c1	-15%	-71%	-8%	?	13µM*
CN(C)c1ccc(/C=C2\SC(N3CCCCC3)=NC2=O)cc1	1%	?	5%	-20	?
CC1CCN(C(=O)c2ccc(SCc3ccccc3F)c([N+](=O)[O-])c2)CC1	-7%	?	?	-60*	-11%
C/C(=C/C(=O)N1CCc2ccccc21)C(=O)O	9%	-3%	-2%	33	-21%
CC(NC(=O)c1sc2cc([N+](=O)[O-])ccc2c1Cl)C(C)(C)C (centres undefined)	-1%	4.1µM*	3%	?	5.2µM*
CCOc1ccc(N=Nc2c(=O)[nH]n3c(=O)cc(C)[nH]c23)cc1	?	?	?	16	21µM*
CCOC(=O)c1c(-c2cccs2)csc1NC(=O)c1ccncc1	-8%	?	-1%	-14	-26%
Cc1cccc(NC(=S)N2CCN(S(=O)(=O)c3cccc(F)c3)CC2)c1	-8%	-22%	-10%	-14	-3%
COc1ccc(-c2csc(C(C)(O)c3ccc(OC)cc3)n2)cc1 (centres undefined)	?	?	-23%	45	15µM*
O=[N+]([O-])c1cccc(-c2nnn(C34CC5CC(CC(C5)C3)C4)n2)c1	9%	18µM*	7%	-19	?
Cc1ccc(Cl)cc1NC(=O)Nc1nnc(N(C)Cc2ccccc2)s1	·	23µM*	·	·	21µM*
O=C(NCc1ccccn1)c1ccc(CNS(=O)(=O)c2cccc(Cl)c2)cc1	10%	-23%	0%	22	-13%
COc1ccc(/C=C(/NC(=O)c2ccc(OC)cc2)C(=O)NCCc2c[nH]c3ccccc23)cc1	2%	4%	11%	-5	17%
O=C(c1n[nH]c2c1CCCC2)N1CCOc2ccc(C(O)C(c3ccccc3)c3ccccc3)cc2C1 (centres undefined)	·	?	·	·	19%[9.04 µM]
NC(CSC(c1ccccc1)(c1ccccc1)c1cccc2ccccc12)C(=O)O (centres undefined)	?	?	7%	-50*	?
COc1cc(CN(C)CCc2ccccc2)ccc1OCc1ccccc1	?	26µM*	?	?	?
Cc1cc(C)cc(N(CC(=O)NC2CCC(C)CC2)S(=O)(=O)c2c(C)noc2C)c1 (centres undefined)	-1%	?	0%	-7	21µM*
Cc1ccc(C)c(NC(=O)CN(C)C(=O)CN2C(=O)C3CCCCC3C2=O)c1 (centres undefined)	-3%	-3%	6%	16	-15%
